This passage reports cytotoxicity call results from the antibiotic and cytotoxicity screens of Wong et al. (2023).

Among all 39,000 compounds or so, about 3,300 (8.5%) were called active. The list comes from a sample in which actives are over-represented; it also holds similar structures and randomly drawn compounds.

The assay deals with HepG2. The assay is described as follows: cytotoxicity call (relative viability < 0.9). The note with it: 10 µM.
For `C[C@@H]1CN([C@H](C)CO)C(=O)Cc2cc(NC(=O)C3CCCCC3)ccc2O[C@H]1CN(C)Cc1ccc(C(F)(F)F)cc1`, the cytotoxicity call is “inactive”. As for `O[C@@H](Cc1ccccc1)[C@@H](/C=C/C1CC1)N(CC#Cc1ccccc1)Cc1ccccc1Br`, the cytotoxicity call was “inactive”. Next, `C[C@H]1CN([C@@H](C)CO)C(=O)Cc2cc(NC(=O)Nc3cccc4ccccc34)ccc2O[C@@H]1CN(C)Cc1ccccc1`: “inactive”; `NC[C@H](O)c1ccc(O)c(O)c1`: “active”; `O=c1c2ccccc2oc2ccc(O)cc12`: “inactive”. Take `CNC(=O)C[C@H]1CC[C@H]2[C@@H](COC[C@H](O)CN2C(=O)Nc2ccc3c(c2)OCO3)O1`: the cytotoxicity call is “inactive”. Consider `COc1ccc([C@H]([C@@H](O)Cc2ccccc2)N(CC#C[C@@H](O[Si](c2ccccc2)(c2ccccc2)C(C)(C)C)c2ccccc2)[C@@H](Cc2ccccc2)C(OC)OC)cc1`, for which the cytotoxicity call was “inactive”. On to `C[C@@H]1CCCCO[C@@H](CN(C)Cc2ccccc2)[C@@H](C)CN([C@H](C)CO)C(=O)c2cc(NS(=O)(=O)c3ccc(Cl)cc3)ccc2O1`, for which the cytotoxicity call is “inactive”. Next, `CC(C)CC#Cc1ccc2c(c1)O[C@H](CN(C)Cc1cncnc1)[C@H](C)CN([C@@H](C)CO)S2(=O)=O`: “inactive”; `CCOC(=O)N[C@H]1CCS(=O)(=O)C1`: “inactive”; `COCC(=O)N(C)C[C@H]1Oc2cc(C#Cc3ccccc3)ccc2S(=O)(=O)N([C@@H](C)CO)C[C@@H]1C`: “inactive”. The entry for `C[C@H]1CN([C@@H](C)CO)C(=O)Cc2cc(NS(=O)(=O)c3ccc(F)cc3)ccc2O[C@H]1CN(C)S(=O)(=O)c1cccs1` is “inactive”; for `CC(=O)C1CCC2C3CC=C4CC(OC(=O)CCC(=O)O)CCC4(C)C3CCC12C` (stereo not given) it is “inactive”.

On to `O=C(c1ccc(S(=O)(=O)N2CCCCCC2)cc1)N(Cc1cccnc1)c1nc2c(F)cc(F)cc2s1`, for which the cytotoxicity call is “inactive”.

Regarding `COc1ccc(NC(=O)N(C)C[C@@H]2OCCCC[C@@H](C)Oc3ccc(NS(=O)(=O)c4ccccc4)cc3C(=O)N([C@H](C)CO)C[C@H]2C)cc1`, the cytotoxicity call is “inactive”.

In the case of `C[C@H]1CN([C@@H](C)CO)C(=O)Cc2cc(NC(=O)Nc3ccccc3)ccc2O[C@@H]1CN(C)Cc1ccc(Cl)c(Cl)c1`, the cytotoxicity call was “active”. Next, `CN(C)Cc1cn(CC[C@@H]2CC[C@@H](NC(=O)Cc3cccnc3)[C@H](CO)O2)nn1`: “inactive”; `COc1ccc(NC(=O)N(C)C[C@@H]2OCCCC[C@@H](C)Oc3ccc(NS(=O)(=O)c4ccc(OC)cc4)cc3C(=O)N([C@@H](C)CO)C[C@@H]2C)cc1`: “inactive”. The entry for `C[C@H]1CN([C@@H](C)CO)C(=O)Cc2cc(NC(=O)Nc3ccccc3)ccc2O[C@H]1CN(C)Cc1ccc(C(=O)Nc2ccccc2N)cc1` is “inactive”. For `CCC(=O)Nc1ccc2ccccc2c1`, the cytotoxicity call is “inactive”. Next, `C[C@@H]1CN([C@@H](C)CO)C(=O)c2cc(NS(=O)(=O)c3cn(C)cn3)ccc2O[C@@H](C)CCCCO[C@@H]1CN(C)C`: “inactive”; `COc1cccc(CNC(=O)C[C@@H]2C=C[C@H](NC(=O)C3CCOCC3)[C@@H](CO)O2)c1`: “inactive”; `Cc1ccc(S(=O)(=O)N2C[C@H](O)COC[C@@H]3O[C@H](CC(=O)NCc4ccc5c(c4)OCO5)CC[C@H]32)cc1`: “active”. Turning to `C[C@@H]1CN([C@@H](C)CO)C(=O)c2cccc(NS(=O)(=O)c3cccs3)c2O[C@@H]1CN(C)CC1CC1`, the cytotoxicity call was “inactive”.

For the molecule `Cc1cc(C(=O)O)cc(S(N)(=O)=O)c1`, the cytotoxicity call is “active”. Next, `CN1C(=O)c2cc(NC(=O)C3CCOCC3)ccc2OC[C@H]2O[C@H](CC(=O)NCCc3ccncc3)CC[C@H]21`: “inactive”; `CC(C)NC(=O)Nc1ccc2c(c1)CC(=O)N([C@H](C)CO)C[C@H](C)[C@H](CN(C)C(=O)NC1CCCCC1)O2`: “inactive”.

As for `C[C@@H]1CN([C@H](C)CO)C(=O)c2ccccc2-c2ccccc2CO[C@@H]1CN(C)C(=O)Nc1ccc(-c2ccccc2)cc1`, the cytotoxicity call is “inactive”. The entry for `C[C@H](CO)N1C[C@H](C)[C@H](CN(C)S(=O)(=O)c2cn(C)cn2)Oc2ccc(NC(=O)Nc3ccccc3)cc2CC1=O` is “active”.

For `Cc1ccc(S(=O)(=O)Nc2ccc3c(c2)CC(=O)N([C@H](C)CO)C[C@@H](C)[C@H](CN(C)Cc2ccncc2)O3)cc1`, the cytotoxicity call is “inactive”. The entry for `C/N=C1\S[C@@H](CC(=O)NC(C)C)C(=O)N1C` is “inactive”; for `O=C(CCCCCCC(=O)Nc1ccc([C@H]2O[C@@H](CSc3nc(-c4ccccc4)c(-c4ccccc4)o3)C[C@H](c3ccc([N+](=O)[O-])cc3)O2)cc1)NO` it is “active”; for `CN(C)C(CCOc1cccc2ccccc12)c1ccccc1.Cl` (stereo not given) it is “active”. Next, `C[C@@H]1CCCCO[C@@H](CN(C)S(=O)(=O)c2ccc(F)cc2)[C@@H](C)CN([C@@H](C)CO)C(=O)c2cc(NC(=O)Cc3ccccc3)ccc2O1`: “active”; `C[C@@H]1CN([C@H](C)CO)C(=O)c2cc(NS(=O)(=O)c3ccccc3)ccc2O[C@@H]1CN(C)Cc1ccc(Cl)c(Cl)c1`: “active”. In the case of `CON=C(C(=O)NC1C(=O)N2C(C(=O)[O-])=C(COC(N)=O)CSC12)c1ccco1.[Na+]` (stereo not given), the cytotoxicity call was “inactive”.

For `C[C@@H]1CCCCO[C@@H](CN(C)C(=O)Nc2cccc3ccccc23)[C@H](C)CN([C@H](C)CO)C(=O)c2cc(NS(=O)(=O)c3cn(C)cn3)ccc2O1`, the cytotoxicity call was “inactive”. The entry for `C#CC1(OC(C)=O)CCC2C3CCC4=CC(OC(C)=O)CCC4C3CCC21C` (stereo not given) is “active”; for `Cc1noc(C)c1S(=O)(=O)Nc1ccc2c(c1)C(=O)N([C@H](C)CO)C[C@@H](C)[C@@H](CN(C)Cc1ccc(C(=O)O)cc1)O2` it is “inactive”. `COCC#Cc1ccc2c(c1)O[C@H](CN(C)C(=O)Nc1ccccc1F)[C@H](C)CN([C@H](C)CO)S2(=O)=O`: the cytotoxicity call was “inactive”. The entry for `COCC(=O)N1C[C@@H](C)[C@@H](OC)CN(C)C(=O)c2ccc(NC(=O)c3ccc(F)cc3)cc2OC[C@H]1C` is “inactive”; for `CCN(CC)CCOC(=O)C(c1ccccc1)C1CCCCC1.Cl` (stereo not given) it is “active”. Next, `C[C@H]1CN([C@@H](C)CO)S(=O)(=O)c2ccc(C#Cc3cccc(F)c3)cc2O[C@@H]1CN(C)S(=O)(=O)c1ccccc1F`: “inactive”; `COc1ccc(NC(=O)Nc2ccc3c(c2)C(=O)N([C@H](C)CO)C[C@H](C)[C@@H](CN(C)Cc2ccc(Cl)c(Cl)c2)OCCCC[C@@H](C)O3)cc1`: “inactive”; `O=C(Nc1ccccc1)N1c2ccccc2CCc2ccccc21`: “inactive”. The entry for `C[C@@H]1CN([C@@H](C)CO)C(=O)c2cc(NC(=O)Nc3cccc4ccccc34)ccc2O[C@H]1CN(C)Cc1ccc(Cl)c(Cl)c1` is “inactive”. Take `COCCNC(=O)C[C@H]1C[C@@H]2c3cc(NS(C)(=O)=O)ccc3O[C@@H]2[C@@H](CO)O1`: the cytotoxicity call is “inactive”.

On to `C[C@@H]1CN([C@H](C)CO)C(=O)c2cc(NC(=O)Nc3ccccc3)ccc2O[C@H]1CN(C)S(=O)(=O)c1cn(C)cn1`, for which the cytotoxicity call was “active”.

With `Cc1ccc(S(=O)(=O)N(C)C[C@@H]2OCCCC[C@@H](C)Oc3ccc(NC(=O)NC4CCCCC4)cc3C(=O)N([C@H](C)CO)C[C@H]2C)cc1`, the cytotoxicity call is “active”. The entry for `C[C@@H]1CN([C@@H](C)CO)C(=O)c2cc(NS(=O)(=O)c3ccc(F)cc3)ccc2O[C@@H](C)CCCCO[C@H]1CN(C)C(=O)Nc1cccc2ccccc12` is “inactive”; for `Cc1noc(C)c1NC(=O)N(C)C[C@H]1Oc2ccc(NC(=O)Cn3cnnn3)cc2CC(=O)N([C@H](C)CO)C[C@@H]1C` it is “inactive”; for `C[C@H](CO)N1C[C@H](C)[C@H](CN(C)C(=O)C2CCOCC2)Oc2cc(-c3ccc(F)cc3)ccc2S1(=O)=O` it is “inactive”. The entry for `COc1ccc2c3c([nH]c2c1)[C@@H](CO)N(C[C@]13CCN(CC1)C(=O)Nc1cccc(c1)F)C(=O)c1ccccc1` is “inactive”; for `CN1CCN(C2=Nc3ccccc3Oc3ccc(Cl)cc32)CC1.O=C(O)CCC(=O)O` it is “inactive”; for `C[C@H]1CN([C@@H](C)CO)C(=O)c2cccc(NC(=O)Nc3ccc4c(c3)OCO4)c2O[C@H]1CN(C)Cc1ccc(Oc2ccccc2)cc1` it is “active”. The entry for `C[C@@H]1CN([C@H](C)CO)C(=O)Cc2cc(NC(=O)C3CC3)ccc2O[C@H]1CN(C)Cc1ccc(C(=O)O)cc1` is “inactive”. In the case of `Nc1ncnc2[nH]cnc12`, the cytotoxicity call was “inactive”.

Turning to `C=CCC[C@@H](Cc1ccc(F)cc1)C(=O)OC[C@@H](Cc1c[nH]c2ccccc12)NC(=O)[C@@H](CC=C)CC(=O)N(CCO)Cc1ccccc1`, the cytotoxicity call was “active”. The entry for `C[C@@H]1CN([C@@H](C)CO)C(=O)c2cc(NC(=O)Nc3ccccc3)ccc2O[C@@H](C)CCCCO[C@H]1CN(C)Cc1ccc2c(c1)OCO2` is “inactive”; for `C[C@@H]1CN([C@H](C)CO)C(=O)c2c(c3ccccc3n2C)-c2ccccc2CO[C@@H]1CN(C)Cc1cccc2c1OCCCO2` it is “inactive”; for `C[C@@H]1CN([C@H](C)CO)C(=O)c2cc(NC(=O)Cc3cn(C)c4ccccc34)ccc2O[C@H]1CN(C)C(=O)Nc1ccc(C(F)(F)F)cc1` it is “active”.

On to `C[C@@H]1CCCCO[C@H](CN(C)Cc2ccc(C(F)(F)F)cc2)[C@@H](C)CN([C@H](C)CO)C(=O)c2cc(NC(=O)Nc3ccccc3)ccc2O1`, for which the cytotoxicity call is “inactive”. Regarding `CCOC(=O)c1c(CNCCN(CC)CC)n(-c2ccccc2)c2cc(Br)c(OC)cc12`, the cytotoxicity call is “active”. Next, `C[C@@H]1CN([C@@H](C)CO)C(=O)c2cc(NC(=O)NC3CCCCC3)ccc2O[C@@H](C)CCCCO[C@@H]1CN(C)C(=O)Nc1ccccc1`: “inactive”; `C[C@@H]1CN([C@H](C)CO)C(=O)Cc2cc(NC(=O)CCN3CCOCC3)ccc2O[C@H]1CN(C)Cc1ccc2c(c1)OCO2`: “inactive”. In the case of `Cc1ccc(S(=O)(=O)Nc2ccc3c(c2)CC(=O)N([C@H](C)CO)C[C@H](C)[C@H](CN(C)C(=O)Nc2ccc(C(F)(F)F)cc2)O3)cc1`, the cytotoxicity call was “inactive”. The entry for `C[C@H]1CN([C@@H](C)CO)C(=O)c2c(c3ccccc3n2C)-c2ccccc2CO[C@H]1CN(C)Cc1cccc(F)c1` is “inactive”; for `O=C(C[C@@H]1C[C@@H]2c3cc(NS(=O)(=O)c4ccc(F)cc4)ccc3O[C@@H]2[C@H](CO)O1)NCC(F)(F)F` it is “inactive”; for `Nc1ncnc2c1CCC2` it is “inactive”. The entry for `C[C@H]1CNC(=O)[C@@H](CC(=O)N(CCOC(=O)NCCCCCC(=O)NO)Cc2ccccc2)C/C=C/CC[C@H](NC(=O)OC(C)(C)C)C(=O)O1` is “inactive”.

`C[C@H](CO)N1C[C@H](C)[C@H](CN(C)Cc2ccc(C(F)(F)F)cc2)Oc2c(NS(C)(=O)=O)cccc2C1=O`: the cytotoxicity call is “inactive”. The entry for `C[C@@H]1CN([C@@H](C)CO)C(=O)Cc2cc(NC(=O)C3CCCCC3)ccc2O[C@H]1CN(C)Cc1ccc(Oc2ccccc2)cc1` is “inactive”; for `O=C(C[C@H]1CC[C@@H]2[C@H](COC[C@H](O)CN2C(=O)c2cnccn2)O1)N1CCN(c2ccccc2)CC1` it is “inactive”. Next, `CCCCCCCCCCCCCCCc1cccc(OCC)c1C(=O)Nc1ccc(Cl)c(C(F)(F)F)c1`: “inactive”; `COc1ccc(S(=O)(=O)Nc2ccc3c(c2)C(=O)N([C@H](C)CO)C[C@H](C)[C@H](CN(C)S(=O)(=O)c2ccc(C)cc2)O3)cc1`: “inactive”.
